Screening results from PubChem BioAssay.
HCV inh = blocks hepatitis C virus; Huh7.5.1 HCVcc-Cre infection, luciferase reporter, 44 h; Potency, µM (top dose mostly 41.8 µM), usual class: inhibitors; actives 3.4% (n = 340,000); AID 651820
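Reporter virus HCVcc-Cre (~0.5 moi) infects cells exposed to compound; seeding density 1,000 cells/well with 4 h settling beforehand. Luminescence, 15 sec read, taken 44 h post-infection following a 15 min RT substrate incubation.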
SARS PLP yeast = SARS-CoV PLP inhibition in yeast. Potency, µM (titrated, usually from 32.9 µM), usual class: activators. AID 485353. S. cerevisiae expressing SARS-CoV PLpro, growth rescue. actives 0.19% (n = 330,000); calls by dose curve; also: nearly all actives have a fitted effect of over 55% in size
Sm TGR inh = S. mansoni TGR enzyme inhibition; actives 3% (n = 360,000); Potency, µM (top dose mostly 114 µM), hits mostly inhibitors; Q962Y6; AID 485364; purified TGR, DTNB reduction, TNB absorbance 405 nm; also: nearly all actives have a fitted effect of over 60% in size
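TGR 20 nM + NADPH 100 uM (dispensed conc.), cpd preinc 15 min RT; start with NADPH (500 uM addition) then DTNB (15 mM addition). Kinetic TNB absorbance, 405 nm filter. Four-parameter Hill fit across titration.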
HCMV antiviral = blocks human cytomegalovirus replication; HFF cells, HCMV-luciferase reporter, 72 h; stronger effect = lower value; activity change, negative = inhibition, % at 57.5 µM; actives 4.5% (n = 410,000); AID 1259415; in the data active = activity change below about -60%; inconclusive = no clear call, values can overlap the other calls; inactive = above about -39%
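Luciferase read-out from HCMV-luciferase-infected HFFs (MOI 1 PFU/cell) 72 h post infection at 37C; compounds added after 16 h cell attachment; activity normalized between buffer-only basal and Salinomycin (10uM) inhibitor controls.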
Pf growth 96h = P. falciparum growth inhibition at 96 hour, primary screen for plastid delayed-death inhibitors | actives 6.9% (n = 320,000) | AID 504834 | Potency, µM (highest dose often 28.7 µM), usual class: inhibitors | P. falciparum luciferase reporter growth, 96 h
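Cell-based qHTS: luciferase-tagged P. falciparum in erythrocytes (2% hematocrit, 0.05% parasitemia final) incubated with compounds for 96 hours, 37 C, 5% CO2; luciferase detection reagent then added and luminescence measured.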
Pf growth 48h = P. falciparum growth inhibition at 48 hours (one generation) | P. falciparum luciferase growth in erythrocytes, 48 h | Potency, µM (top dose mostly 28.7 µM), hits mostly inhibitors | actives 5.9% (n = 310,000) | AID 504832
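Luciferase-expressing parasites in RBCs, 2% Hct / 0.1% parasitemia final; RPMI 1640 + 0.5% Albumax; 37 C, 5% CO2, one generation; luminescence read-out, lower signal = inhibition.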
Of the large screens only hits and unclear results are named; the others gave an inactive call; ! = not confirmed by another sample. Rows were chosen to be rich in hits. Some 15% of all compounds tested hit in one or more screens of this group. Unless noted, calls follow the shape of the dose curve; as a rule, active = well fitted curve in the direction sought with a large enough effect; inconclusive = small, poorly fitted or top-dose-only effect, or another doubt; inactive = no such curve, though single readings can be large; an effect the other way counts as inactive or inconclusive.

O=C(Nc1nc(-c2ccccn2)cs1)c1cc2ccccc2o1	HCV inh inconclusive, Pf growth 96h inconclusive, Pf growth 48h inconclusive
O=c1[nH]c2ccc(NC(=S)NCc3ccccc3)cc2[nH]1	Sm TGR inh 8.9µM
CC(=O)c1ccc(NC(=O)CSc2n[nH]c(-c3cccnc3)n2)cc1	none
CC(C)=CCC/C(C)=C/CNC(=O)C[C@H]1C[C@H](C(=O)N(C(C)C)C(C)C)[C@@]2(C)c3[nH]c4ccc(Cl)cc4c3CCN2C1=O	none (no result: Sm TGR inh, Pf growth 96h, Pf growth 48h)
Cc1ccc2c(C)nc(Nc3nc(CSc4nnnn4-c4ccccc4)cc(=O)[nH]3)nc2c1	HCV inh 11µM, HCMV antiviral -101, Pf growth 48h 2.3µM (no result: Pf growth 96h)
Cc1c(OC(C)C(=O)NCCCn2ccnc2)ccc2c3c(c(=O)oc12)CCC3 (configuration not stated)	HCV inh inconclusive, Pf growth 96h 12µM, Pf growth 48h 12µM
COc1ccccc1-c1nnc2sc(COc3ccc(F)cc3)nn12	Pf growth 48h 1.47µM
COc1cc(/C=N/Nc2nc(=O)[nH]nc2C)cc([N+](=O)[O-])c1O	Pf growth 96h 0.657µM, Pf growth 48h 1.17µM
Cc1ccccc1OCC(=O)N/N=C/C=C/c1ccccc1	Pf growth 96h inconclusive
NC(=O)[C@@H]1CC2(CC(c3cccc(NC(=O)CC(c4ccccc4)c4ccccc4)c3)=NO2)CN1C(=O)COc1ccc(Cl)cc1 (some centres not stated)	HCV inh inconclusive, Pf growth 96h 11.7µM, Pf growth 48h inconclusive
CC(=O)Nc1cccc(-c2csc(C(C)(O)c3ccc(F)c(F)c3)n2)c1 (configuration not stated)	none (no result: HCV inh, SARS PLP yeast, Sm TGR inh, Pf growth 96h, Pf growth 48h)
Brc1ccc(N=Nc2ccc3ccccc3n2)cc1	HCMV antiviral inconclusive, Pf growth 96h inconclusive, Pf growth 48h 0.33µM
CSc1nc(C)cc(Nc2c(C)cc(C)cc2C)n1	none (no result: HCV inh, SARS PLP yeast, Pf growth 96h, Pf growth 48h)
CN(C)CC1CC/C(=C\c2ccc(O)cc2)C1=O (configuration not stated)	HCV inh inconclusive, HCMV antiviral -76 (no result: SARS PLP yeast, Sm TGR inh, Pf growth 96h, Pf growth 48h)
CC1(C)c2ccccc2-c2nc3ccccc3cc2C1O (configuration not stated)	none
Cc1cn([C@H]2C[C@H](O)[C@@H](CCC(=O)NCc3ccccc3)O2)c(=O)[nH]c1=O	HCV inh 3.5µM (no result: SARS PLP yeast, Sm TGR inh, Pf growth 96h, Pf growth 48h)
CCC1CCCCN1S(=O)(=O)c1cc2c(cc1C)NC(=O)CO2 (configuration not stated)	none (no result: HCV inh, SARS PLP yeast, Pf growth 96h, Pf growth 48h)
COc1ccc(/C=C2\SC(=O)N(CCCC(=O)Nc3ccc(C(=O)O)cc3)C2=O)cc1OC	HCMV antiviral inconclusive
O=C(NNS(=O)(=O)c1ccc(F)cc1)c1ccc(S(=O)(=O)N2CCCCC2)cc1	Pf growth 96h inconclusive
NC(=O)N/N=C/c1ccccc1OCc1cccc2ccccc12	Pf growth 96h 13.1µM
CCOC(=O)CNC(=O)c1cc2c(=O)oc3ccccc3c2s1	none (no result: HCV inh, SARS PLP yeast, Pf growth 96h, Pf growth 48h)
CCCc1cc(=O)[nH]c(SCC(=O)NC2(C#N)CCCCC2)n1	none
Cc1ccc2nc(-c3cccc(SC4CCCCC4)c3)c(NCc3ccccc3)n2c1	HCV inh inconclusive (no result: Sm TGR inh, Pf growth 96h, Pf growth 48h)
O=C(COc1cccc2ccccc12)N/N=C/c1ccccc1OCc1ccc(C(=O)O)cc1	none
COc1ccc(C(=O)Nc2ccc(NC(=O)CSc3nnc(-c4ccncc4)n3C)cc2)cc1	Pf growth 96h inconclusive
NS(=O)(=O)c1ccc(CCNCc2ccccc2OCc2ccc(Cl)cc2)cc1	HCV inh 13µM, Pf growth 96h inconclusive, Pf growth 48h 10µM
COc1ccccc1C(=O)C1CCCN(C(=O)c2snnc2C)C1 (configuration not stated)	Pf growth 48h inconclusive
CC1=C(C(=O)Nc2ccccc2)C(c2ccc(Cl)cc2)n2c(s/c(=C/c3cccc(OCC(=O)O)c3)c2=O)=N1 (configuration not stated)	HCMV antiviral -68, Pf growth 48h 1.7µM (no result: Sm TGR inh)
CCN(CC)CCC(c1cc(OC)c(OC)c(OC)c1)c1c(OC)cc(OC)c2c(C)cc(=O)oc12 (configuration not stated)	Pf growth 96h inconclusive, Pf growth 48h 9.3µM
FC(F)(F)c1cccc(NC(=S)NCc2ccc(Cl)cc2)c1	HCV inh inconclusive, HCMV antiviral -90, Pf growth 48h inconclusive
Cc1c(C(C)(C)C)s/c(=N/S(=O)(=O)c2ccccc2)n1C	Pf growth 48h inconclusive
c1ccc(-c2nn3c(-c4ccco4)nnc3s2)nc1	Sm TGR inh 25.1µM, Pf growth 96h inconclusive
COc1ccc(CCN(C)Cc2ccc(F)cc2F)cc1OC	none (no result: Pf growth 48h)
CCN(CC)S(=O)(=O)c1ccc(NC(=O)CSc2nnc(-c3cccc(OC)c3)n2C)cc1	Pf growth 96h inconclusive, Pf growth 48h 10µM
Cn1c(SCC(=O)N2CCN(c3ccccc3)CC2)nnc1-c1cc2ccccc2o1	HCV inh inconclusive, HCMV antiviral -65.9, Pf growth 96h inconclusive
CCCN1C2CCCC1CC(NC(=O)c1cc(OC)c(OC)c(OC)c1)C2 (configuration not stated)	HCMV antiviral -104.3, Pf growth 48h inconclusive
O=C(NCCS(=O)(=O)N1CCN(c2ccccc2)CC1)c1ccccc1F	none
O=S(=O)(c1cccc(-c2csc(-c3cccnc3)n2)c1)N1CCCCC1	HCV inh inconclusive, HCMV antiviral -69.4, Pf growth 48h 9.28µM
O=C(Nc1cc(S(=O)(=O)Nc2ccccc2F)ccc1Cl)c1ccc(F)cc1F	none (no result: Sm TGR inh, Pf growth 96h, Pf growth 48h)
CN1CCN(Cc2nc3ccccc3c(=O)n2Cc2nc(-c3ccccc3F)cs2)CC1	HCV inh inconclusive, Pf growth 96h inconclusive, Pf growth 48h inconclusive
Cc1cc(N2CCCCC2)nc2c(C)cccc12	none (no result: Sm TGR inh)
COc1ccc(-c2nnc(SCC(=O)Nc3ccc(C)cc3)n2C)cc1	SARS PLP yeast inconclusive, Pf growth 96h 5.2µM
CCOc1ccc(S(=O)(=O)N2CCC(C(=O)OC(C)C(=O)NC3CCCCC3C)CC2)cc1 (configuration not stated)	Pf growth 96h 13µM, Pf growth 48h 8.3µM
O=C(/C=C/c1ccccc1)N1CCOCC1	Pf growth 96h 3.3µM
CC(C)CC(NC(=O)C1CCCCC1)C(=O)Nc1cccc(C(F)(F)F)c1 (configuration not stated)	none (no result: HCV inh, SARS PLP yeast, Pf growth 96h, Pf growth 48h)
C=CCc1cccc(C=Nc2ccc(Br)cc2)c1O	none
COc1ccc(N2CCN(C(=O)C3CCCN(S(=O)(=O)c4ccc5c(c4)CCCN5C(C)=O)C3)CC2)cc1 (configuration not stated)	HCMV antiviral -71.3 (no result: HCV inh, SARS PLP yeast, Pf growth 96h, Pf growth 48h)
COc1ccccc1N1CCN(C(=O)C2CCCN(S(=O)(=O)c3ccc4c(c3)oc(=O)n4C)C2)CC1 (configuration not stated)	HCV inh inconclusive, HCMV antiviral -60.0!, Pf growth 48h 11.7µM
